Measured values: paper PMC12136788
Residue numbers refer to the chain shown, from its start. In all, about 5,800 sequences were measured (“enrichment r”: median about 0.68, highest 2% from about 11 on). For the sample, the highest values were picked, then their nearest neighbours and some sequences at random.

T1: UNK ZnF1-6 (called full-length) (human, UniProt Q9C0B0 30-357)
T1 sequence: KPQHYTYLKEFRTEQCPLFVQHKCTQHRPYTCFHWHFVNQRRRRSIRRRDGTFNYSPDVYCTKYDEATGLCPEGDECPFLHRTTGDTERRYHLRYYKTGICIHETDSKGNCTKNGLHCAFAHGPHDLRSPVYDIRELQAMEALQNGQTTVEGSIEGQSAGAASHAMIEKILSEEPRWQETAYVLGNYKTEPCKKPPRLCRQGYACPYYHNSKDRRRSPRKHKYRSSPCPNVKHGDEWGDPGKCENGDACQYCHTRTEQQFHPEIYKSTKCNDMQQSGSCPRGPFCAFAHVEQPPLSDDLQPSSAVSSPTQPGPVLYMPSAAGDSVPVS

B1: chr1:17067933:17068034:-|3pUTR|ENSG00000117115|msi1|FALSE|unique (ssRNA)
RNA: GGGAGUUCUACAGUCCGACGAUCACAUAAGGACCCUGGCCUACCCUCCAGCCCAACAGCCAGUUCUGGGUCAGCUGCCAACUUAGGGGUGGUUUGAUUAUCCCAUUGAAAUUCACCAGUGCCUUUGCCAAAGACCCUCUCAUUCAACAGAGGAUUGAGCAUCA
B2: chr12:104760787:104760888:+|3pUTR|ENSG00000171310|unk|FALSE|unique (ssRNA)
RNA: GGGAGUUCUACAGUCCGACGAUCUUCUUUUCUAAUGGCAUUGAAACUUUAAAAAAAAUGGAUUCAACUGUUUUUGCAGAAUGUAGAAAGUAUUCUGUGUCCUUGGUUAAAGAAAUCCACUUGUGAAGUGUGCCUGGAAAAUGACAACAGAGGAUUGAGCAUCA
B3: chr19:811491:811550:+|3pUTR|ENSG00000011304|msi1_unk|FALSE|overlapping (ssRNA)
RNA: GGGAGUUCUACAGUCCGACGAUCUAGCAAUAUUUCCAGUUGACCAAAUAUUCUAAUCUUUUUUCAUUUAUAUGCAAAAGAAAUAGUUUUAAGUAACUUUUUAUAGCAAGAUGAUACAAUGGUAUGAGUGUAAUCUAAACUUCCCAACAGAGGAUUGAGCAUCA
B4: chr5:159157431:159157536:-|3pUTR|ENSG00000145860|unk|FALSE|bound_elsewhere (ssRNA)
RNA: GGGAGUUCUACAGUCCGACGAUCCAAAAAGUGUUUUUCAGACCUCGGUAUUCCUAAUGUGGGAUGUGACUUUAUUUUAUUUUUAGUAGCAAAUUUGGAUGUAGACUGACAGACAUAGCUGAAUGUCUUAAUAAAUUUAAAUUUCAACAGAGGAUUGAGCAUCA
B5: chr7:111727939:111728040:-|3pUTR|ENSG00000128512|unk|FALSE|unique (ssRNA)
RNA: GGGAGUUCUACAGUCCGACGAUCAAGUGGUAAAUAGUGAUAAAGACUCCUUUUGUACCUUUUUAUGUUCACUUUUUUUUAUAUAGUUUAAUCUUAAAACCAAUACGAUAUUGUCAAACGAUACAAUGUGUGACAAUGUUGUAUCAACAGAGGAUUGAGCAUCA
B6: ENSG00000033178:stop:overlap|stop_codon|ENSG00000033178|stop_codon|NA|stop_codon (ssRNA)
RNA: GGGAGUUCUACAGUCCGACGAUCCUAUUGAAAUUUAUGGCUGUCCGAAUAUUUGUUUGUUAAUACAUAAGUGUUCUGUAUAUUAGUAUUCUCUUAUCCUUCACAUCCAGCUUUGCUACUCUGUGGCAUUAGACAACUUUUUUCCAACAGAGGAUUGAGCAUCA
B7: chr7:123541454:123541562:-|3pUTR|ENSG00000128609|unk|FALSE|unique (ssRNA)
RNA: GGGAGUUCUACAGUCCGACGAUCUCCAUAGUGUCAUUUUAUUUUAGUCAUUAUUGAAUUAUACCAUUUACUCUGUUUUCUUAUAGUCUUAAUUUUAUUAUAUUUUGUUGUUACUGUAUUAUAUUUGAAAACCUUCAAAUUAGACAACAGAGGAUUGAGCAUCA
B8: chr2:227556236:227556337:+|3pUTR|ENSG00000173744|msi1|FALSE|bound_elsewhere (ssRNA)
RNA: GGGAGUUCUACAGUCCGACGAUCUGUUGAAUGCCUUUUUGCAAUGAUGACUGAGUUGUUAUCAUAGUAUUUUAAAACCUGUAUAGUGUUUUAGACUUGUUAAAACAUUGCUGUCUAGUGUACAUCUAGCUAAAAGUGUGGUUUCAACAGAGGAUUGAGCAUCA
B9: chr6:11183298:11183399:-|3pUTR|ENSG00000111859|msi1|total|mutant (ssRNA)
RNA: GGGAGUUCUACAGUCCGACGAUCACAUUUCACAUUUUUAAAACCAAAUGUUCAAUCUGUAUUACUCUUUGCCGUCUUGUAUGCCGAGGCUAUUUUUAAAUCAUUAAAUUUUCCGAUCUCUGUUUUCACCGCCACUGGGUUUUCCAACAGAGGAUUGAGCAUCA
B10: chr5:159157431:159157536:-|3pUTR|ENSG00000145860|unk|total|mutant (ssRNA)
RNA: B4 RNA with U83C, A84C, U86C, A87C, U101C, A102C, U115C, A116C
B11: chr7:111727939:111728040:-|3pUTR|ENSG00000128512|unk|total|mutant (ssRNA)
RNA: B5 RNA with U34C, A35C, U83C, A84C
B12: chr7:123541454:123541562:-|3pUTR|ENSG00000128609|unk|total|mutant (ssRNA)
RNA: B7 RNA with U28C, A29C, U44C, A45C, U83C, A84C, U140C, A141C
B13: chr10:117282838:117282939:-|3pUTR|ENSG00000165650|unk|FALSE|bound_elsewhere (ssRNA)
RNA: GGGAGUUCUACAGUCCGACGAUCCCCCUUGUGUUAUUUUUCUUCCUCUUGGUUUUUGAAUUAGUGUUAAAUAGAAUACUGUCUAGAUUCUUAAAAUAUUUUCAUUUCCAUCAUGGUUAUAACAAAUUUGCUGCAUGCCCAAACCAACAGAGGAUUGAGCAUCA
B14: chr17:80395157:80395266:+|3pUTR|ENSG00000173821|unk|FALSE|bound_elsewhere (ssRNA)
RNA: GGGAGUUCUACAGUCCGACGAUCCUUCAAAGCCUUAACUGUCAAAUCUUGCAUUAUCUUGUUUGUACAGAAAUAUACUGGCCUAGCAGAGGCAAAAAAAAAAAAAAUGAAUUUUAUUUUACUUGUCACACCUGUCUUAAUAAACAACAGAGGAUUGAGCAUCA
B15: chrX:133301433:133301604:-|3pUTR|ENSG00000076716|msi1|total|mutant (ssRNA)
RNA: GGGAGUUCUACAGUCCGACGAUCUUGUUUUUCUUGGGGGAUGGGGUGGGGUGGGAGCCGGCCGAGCUGAGAAUACUACAUCUCCGUGGUGACCUUCCGCCACGUGGGUGAAGUGGCAAAGGCCAUGGCCAUAUCUGUUGUCCCCAACAGAGGAUUGAGCAUCA
B16: chr21:44851366:44851434:-|CDS_3pUTR|ENSG00000183255|msi1_unk|total|mutant (ssRNA)
RNA: GGGAGUUCUACAGUCCGACGAUCAGGACAGUCCUCUCGUCUUGCAGACUGGUGACCUUCUAUUCCCUGUUCAUCUCUGUUUCCCGAUUCCGUCACUUGAAAUAAGAAAUCUUUGGGGUUUGGGCUUUUUUAUACUCUUCUCAGCAACAGAGGAUUGAGCAUCA
B17: ENSG00000142192:stop:overlap|stop_codon|ENSG00000142192|stop_codon|NA|stop_codon (ssRNA)
RNA: GGGAGUUCUACAGUCCGACGAUCAGAUGCAGCAGAACGGCUACGAAAAUCCAACCUACAAGUUCUUUGAGCAGAUGCAGAACUAGACCCCCGCCACAGCAGCCUCUGAAGUUGGACAGCAAAACCAUUGCUUCACUACCCAUCCAACAGAGGAUUGAGCAUCA
B18: chr1:13115521:13116400:-|CDS|ENSG00000275774|control|control|control (ssRNA)
RNA: GGGAGUUCUACAGUCCGACGAUCGAACAGAGCAAACAAGAGGUAGAGGUGAAAAAUGCUAAGUCAGAAGAGGAGCAGAGCAGUAGCUCCAUGAAGAAAGAUGAGACUCAUGUAAAGAUGGAGUCUGAGGGGGGUGCAGAAGACCAACAGAGGAUUGAGCAUCA
B19: ENSG00000070961:be:win_5251|3pUTR|ENSG00000070961|bound_else_gene|NA|bound_elsewhere_windowed (ssRNA)
RNA: GGGAGUUCUACAGUCCGACGAUCUGGAUUCUUUAGCUCUCUUUUUCUUUCCUUCAUCUACCUUCUUCUCUUUUUUGCCUCUGUCUUUACCCUUUAGAAACUGGCAUGUGUUAGGGCCCAGAUUUCACCAGAUACACAAUCCUCCAACAGAGGAUUGAGCAUCA
B20: ENSG00000198589:be:win_6101|CDS|ENSG00000198589|bound_else_gene|NA|bound_elsewhere_windowed (ssRNA)
RNA: GGGAGUUCUACAGUCCGACGAUCUAGGAAAUCAGAACUCAGAAAACGAGAUCCUCCUGGAAGGCGAUGAUGAUACUCUGUCAUCCGUGGAUGAGAAAGAUUUAGAGAAUCUUGCCGGUCCUGUUAGCCUGAGCACACCAGCUCCAACAGAGGAUUGAGCAUCA
B21: ENSG00000227500:stop:overlap|stop_codon|ENSG00000227500|stop_codon|NA|stop_codon (ssRNA)
RNA: GGGAGUUCUACAGUCCGACGAUCGCAACAGCCUGCCCGAGUACCCCACUGUGCCCAGCUACCCGGGCAGUGGCCAGUGGCCUUAGAGGGAGCCUGCCCUGCCCCCACCGCCCACCACCUCCUCCCCUUCAUUCCUGCUGCUACCAACAGAGGAUUGAGCAUCA
B22: chr20:3963869:3963970:-|CDS|ENSG00000101236|unk|total|mutant (ssRNA)
RNA: GGGAGUUCUACAGUCCGACGAUCAAUCUGCCUCUCAACAUAUAUAUUGUGGUUUUUGGUACUGCUAUAUUUGUCUUCAUCCUCCGUUUACUCUUCUGUUGCUACUUGAUCCGGUAACCAAUUUUCAUUCUAUGUUACUUCAAACAACAGAGGAUUGAGCAUCA
B23: chr19:57593639:57593745:+|3pUTR|ENSG00000171649|unk|total|mutant (ssRNA)
RNA: GGGAGUUCUACAGUCCGACGAUCUGAACCUUCUUAUUUCUCUACAUUCUUGCCAUACUUGGUAUGGUCCGUCUUUUUAAUUUCCGUUGUUUUAACCGCUGUAUAACCGCAUCUGUCUGUGAUUUUAUUGCAUUUUUCUGGUAUCAACAGAGGAUUGAGCAUCA
B24: chr19:57593639:57593745:+|3pUTR|ENSG00000171649|unk|FALSE|unique (ssRNA)
RNA: B23 RNA with C68U, C69A, C83U, C84A, C95U, C96A, C106U, C107A
B25: chr2:171983412:171983537:+|3pUTR|ENSG00000128708|unk|FALSE|unique (ssRNA)
RNA: GGGAGUUCUACAGUCCGACGAUCUGAUGACUUUAAUUUUAAAAUCUUGUGACAUUUUGCUUAUACUAAAAGUUAUCUAUCUUUAGUUGAAUAUUUUCUUUUGGAGAGAUUGUAUAUUUUAAAAUACUGUUUAGAGUUUAUGAGCAACAGAGGAUUGAGCAUCA
B26: chr2:216672374:216672548:-|3pUTR|ENSG00000115461|msi1|total|mutant (ssRNA)
RNA: GGGAGUUCUACAGUCCGACGAUCUUUUUCUUUUUUUUUUUGAAGACAGCAAUAACCACAGUACAUAUUACUGCCGUUCUCUACCGUUUUACAUACAUUCAUACCAUAACUCUGUUCUCUCCUCUUUUUUGUUUUCAACUUUAACAACAGAGGAUUGAGCAUCA
B27: chr2:216672374:216672548:-|3pUTR|ENSG00000115461|msi1|FALSE|unique (ssRNA)
RNA: B26 RNA with C73U, C74A, C83U, C84A

The binders below were run against T1, UNK ZnF1-6 (called full-length) (assay: nsRBNS (natural sequence RNA bind-n-seq); RBNS binding buffer (assumed for nsRBNS): 25 mM Tris pH 7.5, 150 mM KCl, 3 mM MgCl2, 0.01% Triton X-100, 500 ug/ml BSA, 20 U/ml SUPERase-In, 4 C; UNK is unkempt and MSI1 is Musashi-1; names of the RNAs are library labels; protein concentration not given here; high values mean tight binding).

Row | Binder | binding signal [enrichment R]
1 | B1 | 0.896
2 | B2 | 0.431
3 | B3 | 0.832
4 | B4 | 11.8
5 | B5 | 21.5
6 | B6 | 0.919
7 | B7 | 150
8 | B8 | 0.596
9 | B9 | 1.08
10 | B10 | 0.813
11 | B11 | 2.33
12 | B12 | 17
13 | B13 | 3.48
14 | B14 | 0.564
15 | B15 | 1.2
16 | B16 | 0.43
17 | B17 | 0.618
18 | B18 | 0.882
19 | B19 | 1.45
20 | B20 | 0.619
21 | B21 | 0.868
22 | B22 | 0.575
23 | B23 | 1.21
24 | B24 | 122
25 | B25 | 4.24
26 | B26 | 1.89
27 | B27 | 12.2
